This passage reports composite z-score and z-score results from PubChem BioAssay.

The source made the active and inactive calls. Unless noted, the rule behind the calls is not given here.

The subject of experiment [1] is XIP peptide (Xip251-270) binding. The experiment can be described thus: small-molecule binders of XIP peptide, primary screen, biochemical, small-molecule microarray, fluorescence 635/667 nm, 0.1 µg/mL protein (AID 1182). The following applies: fluorescent protein binding, 635 nm, higher = more signal, called active from +8 up or from −8 down.
Experiment [2] has as its system XIP peptide (Xip251-270). The experiment can be described thus: small-molecule binders of XIP peptide, primary screen, biochemical, small-molecule microarray, fluorescence 635/667 nm, 0.5 µg/mL protein (AID 1183). The settings on record: small-molecule microarray binding, fluorescence 635 nm; higher = more signal.
A short description of experiment [3]: Plasmodium falciparum growth inhibition, primary screen, strain 3D7, DAPI fluorescence, 100 nL (AID 1184).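 Note: parasites grown inside human red blood cells in medium with human serum.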 The following applies: P. falciparum 3D7 growth, 3 d, higher = more signal.
For experiment [4], the target named is Homeobox protein Hox-A13 (Mus musculus) (UniProt Q62424). The experiment can be described thus: inhibitors of HoxA13-DNA binding, primary screen, biochemical, fluorescence polarization, labeled oligonucleotide (AID 1185). The settings on record: 15 min, higher = more signal, called active from +8 up or from −8 down. For orientation: In fluorescence polarisation assays a small probe gives low polarisation when free and higher when bound to something large.

Experiment [5] is described as follows: inhibitors of hydroxyurea-induced Chk1 phosphorylation, primary screen, imaging, HeLa, phospho-Chk1 antibody, percent positive cells (AID 1186). The following applies: hydroxyurea-induced phospho-Chk1 immunofluorescence imaging, higher = more signal.
A short description of experiment [6]: inhibitors of hydroxyurea-induced Chk1 phosphorylation, primary screen, imaging, HeLa, phospho-Chk1 nuclear intensity (AID 1187). The settings on record: hydroxyurea-induced phospho-Chk1 immunofluorescence imaging, higher = more signal.

Sequence of Homeobox protein Hox-A13 (Mus musculus) (Q62424 whole entry, looked up): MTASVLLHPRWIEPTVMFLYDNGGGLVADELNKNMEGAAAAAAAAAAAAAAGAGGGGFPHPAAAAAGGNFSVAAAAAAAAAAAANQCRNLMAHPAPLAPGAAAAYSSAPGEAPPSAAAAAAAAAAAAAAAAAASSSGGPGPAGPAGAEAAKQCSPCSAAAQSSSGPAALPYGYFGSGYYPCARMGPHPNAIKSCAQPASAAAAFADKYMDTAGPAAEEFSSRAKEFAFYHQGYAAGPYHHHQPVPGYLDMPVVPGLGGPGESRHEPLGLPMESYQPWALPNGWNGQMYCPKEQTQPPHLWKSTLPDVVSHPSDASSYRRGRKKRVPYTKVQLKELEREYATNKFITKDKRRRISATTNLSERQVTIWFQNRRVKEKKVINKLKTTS

Consider `COCCOC(=O)N1C(=O)[C@@]2(c3cc(C#CCNC(N)=O)ccc31)[C@H](C(=O)N1CCCCCCC1)[C@H]1C(=O)O[C@H](c3ccccc3)[C@H](c3ccccc3)N1[C@@H]2c1ccc(O)cc1`, for which the composite z-score is 0.328 (inactive) in experiment [1] and 0.46 in experiment [2]. Further, the z-score is 0.178 in experiment [3], 0.172 (inactive) in experiment [4], 0.0004 (inactive) in experiment [5] and 0.132 (inactive) in experiment [6].
With `CCCCN1CC=CC23O[C@@H]4/C=C\CCC(C)OC(=O)C4[C@H]2C(=O)N(CCCCCCO)[C@@H]3C1=O` (some centres not stated), the figures for the composite z-score in experiment [1] and in experiment [2] were 0.879 (inactive) and 0.0096, respectively. For the same compound, the z-score is 0.11 in experiment [3], -4.7 (inactive) in experiment [4], -0.494 (inactive) in experiment [5] and 0.339 (inactive) in experiment [6].
Consider `CN(C)CCCNC(=O)[C@@H]1c2ccccc2C(=O)N(Cc2ccc(OC(F)(F)F)cc2)[C@H]1c1ccc(CO)cc1`, for which the composite z-score in experiment [1] is 0.323 (inactive); in experiment [2], 0.721. In addition, the z-score in experiment [3] was -1.9; in experiment [4], -3.41 (inactive); in experiment [5], -0.234 (inactive); in experiment [6] it was -0.296 (inactive).
For `COC(=O)C[C@H]1O[C@]2(C(=O)N(C)c3ccccc32)[C@@H](C)[C@@H]1[Si](C)(C)c1ccc(C)cc1`, the values for the composite z-score in experiment [1] and in experiment [2] were 0.611 (inactive) and 0.336, respectively. Besides, the z-score in experiment [3] was -2.09; in experiment [4] it was -5.95 (inactive); in experiment [5], 0.0207 (inactive); in experiment [6] it was 0.0333 (inactive).
Regarding `COC(=O)[C@@]1(Cc2ccccc2)[C@H]2c3cc(C(=O)N4CCCC4)[nH]c3C[C@H]2CN1C(=O)c1ccccc1`, the results for the composite z-score in experiment [1] and in experiment [2] were 0.282 (inactive) and 0.659, respectively. Further, the z-score in experiment [3] was -0.0756; in experiment [4] it was -1.8 (inactive); in experiment [5], 1.1 (inactive); in experiment [6], 1.21 (inactive).
As for `COCCOC(=O)N1C(=O)[C@@]2(c3cc(C#CC4(O)CCCCCC4)ccc31)[C@H](C(N)=O)[C@H]1C(=O)O[C@H](c3ccccc3)[C@H](c3ccccc3)N1[C@@H]2c1ccccc1OCCO`, the composite z-score was -0.0203 (inactive) in experiment [1] and 0.792 in experiment [2]. The z-score in experiment [3] was -2.19; in experiment [4], -1.56 (inactive); in experiment [5] it was 0.276 (inactive); in experiment [6], 0.217 (inactive).
`O=C1OCC=C[C@H]2OC34C=CCN(Cn5nnc6ccccc65)C(=O)[C@H]3N(CCCCCCO)C(=O)[C@@H]4[C@@H]12` (some centres not stated): the composite z-score in experiment [1] is -0.231 (inactive); in experiment [2], -0.714. The z-score in experiment [3] was -0.508; in experiment [4], -4.69 (inactive); in experiment [5], 0.197 (inactive); in experiment [6], 0.521 (inactive).
For `O=C(O)[C@H]1C[C@H]2C(=O)N3CCC[C@H]3C(=O)N2[C@H]1c1cccc(OCCO)c1`, the composite z-score in experiment [1] was 0.25 (inactive); in experiment [2], 0.335. Moreover, the z-score in experiment [3] is -0.0612; in experiment [4], -3.62 (inactive); in experiment [5], -0.217 (inactive); in experiment [6], 0.0679 (inactive).
`COCCCNC(=O)[C@]1(CCC(=O)OC(C)(C)C)N=C(c2ccc(OCCCO)cc2)O[C@@H]1c1ccccc1`: the composite z-score is 0.538 (inactive) in experiment [1] and 0.817 in experiment [2]. In addition, the z-score in experiment [3] is 0.83; in experiment [4] it was -6.02 (inactive); in experiment [5], -0.289 (inactive); in experiment [6] it was -0.288 (inactive).
Turning to `CC(C)OC(=O)CC(=O)CC(O)c1cccc(C#N)c1` (configuration not stated), the composite z-score in experiment [1] is 0.768 (inactive); in experiment [2], 0.778. Also, the z-score in experiment [3] was 0.612; in experiment [4], -0.542 (inactive); in experiment [5] it was -0.467 (inactive); in experiment [6], -0.295 (inactive).
`CCOC(=O)C[C@H]1[C@H](OC(=O)c2ccc(-c3ccccc3)cc2)[C@@H](NC(=O)C2CCCCC2)c2cc(OCCCO)ccc2N1C(=O)c1ccccc1`: the composite z-score in experiment [1] is -0.264 (inactive); in experiment [2], 0.379. Besides, the z-score was -0.723 in experiment [3], -2.07 (inactive) in experiment [4], -0.0374 (inactive) in experiment [5] and 0.0385 (inactive) in experiment [6].
With `CCOc1cc(C(O)C2C=CC3C(=O)N(C)C(=O)C3N2N2CCCCC2)ccc1O` (configuration not stated), the composite z-score is 0.169 (inactive) in experiment [1] and 0.333 in experiment [2]. Also, the z-score in experiment [3] was -0.144; in experiment [4], -5.25 (inactive); in experiment [5], -0.595 (inactive); in experiment [6] it was -0.839 (inactive).
As to `CC(C)C[C@@H]1NC(=O)[C@H]2C[C@@H](C(=O)NCCCCCC[N+](C)(C)C)[C@@H](c3cccc(OCCO)c3)N2C1=O`, the composite z-score in experiment [1] is 0.506 (inactive); in experiment [2], 0.748. The z-score in experiment [3] is -0.411; in experiment [4], -5.33 (inactive); in experiment [5], -0.481 (inactive); in experiment [6], -0.503 (inactive).
For `C=CCN1C(=O)[C@@]2(O[C@@H](CCn3cc([C@H](O)c4ccccc4)nn3)[C@H]([Si](C)(C)c3ccc(OC)cc3)[C@H]2C)c2ccccc21`, the results for the composite z-score in experiment [1] and in experiment [2] were -0.0466 (inactive) and 0.857, respectively. Also, the z-score in experiment [3] was -0.99; in experiment [4], -5.69 (inactive); in experiment [5], -0.763 (inactive); in experiment [6] it was -1.51 (inactive).
Consider `COCCOC(=O)N1C(=O)[C@@]2(c3cc(C#Cc4ccc(OC)cc4)ccc31)[C@H](C(=O)NC[C@H](O)c1ccccc1)[C@H]1C(=O)O[C@H](c3ccccc3)[C@H](c3ccccc3)N1[C@@H]2c1ccc(O)cc1`, for which the composite z-score in experiment [1] is 1.42 (inactive); in experiment [2], 0.775. In addition, the z-score is -0.754 in experiment [3], -1.78 (inactive) in experiment [4], -0.045 (inactive) in experiment [5] and 0.126 (inactive) in experiment [6].
Turning to `CC(C)N1C(=O)[C@@]2(c3ccc([N+](=O)[O-])cc3)CC(=O)N(C3CCCCC3)[C@@H]2c2ccc(CO)cc21`, the composite z-score is 0.888 (inactive) in experiment [1] and 0.287 in experiment [2]. For the same compound, the z-score was 0.501 in experiment [3], 0.0267 (inactive) in experiment [4], -0.135 (inactive) in experiment [5] and -0.141 (inactive) in experiment [6].
In the case of `COc1ccc(C#Cc2ccc3c(c2)[C@]2(C(=O)N3)[C@H](C(=O)N3CCc4cc(OC)c(OC)cc4C3)[C@H]3C(=O)O[C@H](c4ccccc4)[C@H](c4ccccc4)N3[C@@H]2c2ccc(O)cc2)cc1`, the composite z-score was 0.786 (inactive) in experiment [1] and 0.578 in experiment [2]. In addition, the z-score in experiment [3] is -1.48; in experiment [4], -1.05 (inactive); in experiment [5], -0.24 (inactive); in experiment [6], -0.218 (inactive).
